# From PubChem
# Only some compounds are listed: those with a hit (about 2.8% of all), similar ones and a draw of the others.
# TRPM1 prom inh – inhibitors of MITF-driven TRPM1 promoter in melanoma cells; actives 0.83% (n = 330,000); inhibition, % at 12.5 µM; SK-MEL-5 TRPM1 promoter luciferase, 24 h;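 active means mean inhibition across replicates of 60% or more, whatever share of single replicates reaches that level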
# CF NFkB inh – cystic fibrosis NF-kB activation inhibition. KKLEB NF-kB-GFP reporter, PAF-induced, GFP fluorescence overnight. inhibition, % at 5 µM. actives 0.86% (n = 360,000);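 active means at least 50% inhibition at 5 µM, scaled per plate between neutral and stimulator controls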;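 further: PAF is a Pseudomonas aeruginosa culture filtrate used as stimulus; plate controls were PAF-stimulated DMSO wells for no effect and unstimulated DMSO wells for full effect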
# HIF-2a block – inhibitors of HIF-2a. 786-0 RCC cells HIF-2a reporter, luciferase luminescence, overnight. inhibition, % at 18.8 µM. actives 0.72% (n = 360,000). AID 624352;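 active means inhibition of the luminescence signal of 40% or more relative to plate controls, in a single-dose primary screen at 18.75 µM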
# Peg3 prom inh – inhibitors of Peg3 promoter; HeLa PEG-Prom luciferase reporter, luminescence, overnight; inhibition, % at 20 µM; actives 1.7% (n = 360,000);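 active means inhibition of at least 50% at 20 µM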
# KKLEB tox – CF airway cell cytotoxicity counter-screen. KKLEB CF airway cells viability, ATPlite luminescence, overnight; hits give low values; cells stimulated with P. aeruginosa culture filtrate. AID 602141. actives 0.36% (n = 360,000). activity change (cytotoxicity), % at 5 µM;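 active means corrected activity change at or below -50% at 5 µM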
# Shn3 inh set2 – inhibitors of Schnurri-3 3'UTR reporter in osteoblasts; actives 0.52% (n = 360,000); Clone20 osteoblast Shn3 3'UTR firefly luciferase, 24 h; inhibition, % at 12.5 µM;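 active means mean inhibition of at least 75% with every replicate also reaching 75%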;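 further: 0% = median of neutral control wells and 100% = pilot-screen positive control compound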
# CF NFkB conf – confirmation of cystic fibrosis induced NF-kB inhibitors; shares compounds with CF NFkB inh; KKLEB CF airway cells, PAF-induced NF-kB-GFP fluorescence, overnight; inhibition, % at 5 µM; actives 64% (n = 1,300); AID 602472; in the data active means inhibition above about 40%;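 further: stimulus PAF is a Pseudomonas aeruginosa filtrate and not platelet activating factor; plate controls were DMSO wells with stimulus for no effect and unstimulated DMSO wells for full effect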
# * = called active by the depositor; · = not tested or not shown.
SMILES,TRPM1 prom inh,CF NFkB inh,HIF-2a block,Peg3 prom inh,KKLEB tox,Shn3 inh set2,CF NFkB conf
CC1(C)Cc2cccc(OCC(=O)NCc3cccs3)c2O1,-0.8,35.2,13.0,11.4,-13.4,3.8,·
O=C1NCCc2c1[nH]c1c(Cl)ccc(Cl)c21,-15.1,55.6*,37.5,16.8,-14.7,2.9,70.9*
CN(C(=O)c1cc(S(=O)(=O)N2CCCCC2)c[nH]1)C1CCCCC1,·,-2.7,19.3,14.6,-11.5,-0.7,·
CCCOc1cccc(C2C(C(=O)c3cc4ccccc4o3)=C(O)C(=O)N2c2cc(C)on2)c1 (stereo not drawn),-7.5,66.1*,-1.6,4.2,-1.7,-7.4,23.8
O=C(CC1Sc2ccccc2NC1=O)NCc1ccc(Cl)cc1 (stereo not drawn),5.6,5.3,15.7,14.2,-5.8,1.5,·
COCCn1c(SCC(=O)NC(=O)NC2CCCC2)nc2ccccc2c1=O,7.7,19.1,7.2,17.1,-14.9,57.1,·
O=C(Oc1ccc(F)cc1C(=O)/C=C/c1cccs1)c1cccc([N+](=O)[O-])c1,27.9,50.4*,27.6,18.0,0.6,4.1,59.8*
O=C(Nc1ccc(Oc2ccc(NC(=O)Nc3ccc([N+](=O)[O-])cc3)cc2)cc1)Nc1ccc([N+](=O)[O-])cc1,26.2,52.5*,-3.4,46.3,1.2,81.9,61.3*
COc1ccc(OC)c(-c2nnc3n2N=C(c2ccc(OC)c(OC4CCCC4)c2)CS3)c1,77.7*,66.5*,25.4,13.3,-20.8,21.5,71.0*
Cn1cccc1C(=O)NC(=O)COC(=O)c1ccc(S(C)(=O)=O)c([N+](=O)[O-])c1,85.8*,66.7*,35.7,101.8*,-18.3,98.2*,59.3*
Cc1c(C(=O)OCC(C)C)[nH]c2c1C(=O)CC(c1ccco1)C2 (stereo not drawn),7.5,50.8*,-60.9,-41.1,-24.0,64.4,52.6*
FC(F)Sc1ccc(NC(=S)NC2CCCCC2)cc1,-65.9,6.7,-247.6,-158.0,0.7,-25.6,·
CCC(=O)N1CCC(C)(C(=O)NCc2ccc(F)cc2)C1 (stereo not drawn),·,11.2,7.5,-9.8,3.3,-8.2,·
COc1ccc2ncn(-c3ccccc3)c2c1,-38.3,58.5*,12.2,-3.3,-6.1,6.4,57.0*
Oc1cc2c(cc1C(c1ccc(Cl)c(Cl)c1)N1CCCC1)OCO2 (stereo not drawn),6.4,63.9*,29.4,31.1,-48.1,23.7,44.1*
Cc1nc2sc(C(N)=O)c(N)c2c(C)c1CC(=O)c1ccccc1,-51.7,59.0*,-43.6,-109.8,-5.8,-16.4,74.6*
c1ccc2c(c1)[nH]c1c(N3CCC4(CC3)OCCO4)ncnc12,33.4,0.7,30.5,36.5,1.6,18.3,·
Oc1ccc(C[C@H]2CN([C@@H](Cc3ccc(O)cc3)CN3CCC[C@@H]3CN3C(=S)NC[C@@H]3Cc3ccccc3)C(=S)N2CCc2ccccc2)cc1,·,26.6,-9.1,33.3,-8.3,-1.9,·
CCc1cc(C(=O)OC)c(NC(=O)CSc2nccn2C)s1,5.1,-35.8,7.9,9.5,2.0,-2.7,·
CC(=O)Nc1ccc(-c2ccnc3c2CC(C(=O)NCc2ccccc2)O3)cc1 (stereo not drawn),·,55.7*,16.6,-19.8,-24.0,1.9,48.8*
CCCn1c(-c2nonc2N)nc2ccccc21,-10.7,65.6*,6.9,8.1,-28.0,27.3,61.1*
COc1cc(OC)nc(Nc2nc(C(N)c3ccccc3Cl)cs2)n1 (stereo not drawn),·,50.0*,12.1,37.8,-36.0,-8.0,8.4
Cc1nc([N+](=O)[O-])c(Sc2nc3ccccc3n2C)n1Cc1ccccc1,63.0*,65.4*,13.6,34.7,-34.5,-0.4,56.1*
COc1ccc(OCC(=O)NNC(=O)C(=O)N2CCCC2)cc1,5.8,12.1,14.0,9.4,-7.9,11.2,·
CCN(CC(=O)Nc1ccc(OC)cc1)C(=O)c1cc(-c2cccs2)nn1-c1ccccc1,9.8,54.5*,10.1,49.9,-11.1,17.2,51.2*
SMILES,TRPM1 prom inh,CF NFkB inh,HIF-2a block,Peg3 prom inh,KKLEB tox,Shn3 inh set2,CF NFkB conf
COc1cc(SC)ccc1C(=O)Nc1ccc(C)cc1,-15.9,3.3,-230.2,-250.4,-31.1,-124.2,·
COc1ccc(-c2cnc(N)nc2-c2ccc(OC)cc2O)cc1,-14.7,56.0*,30.6,13.4,-13.1,17.3,51.3*
Cc1ccc2nsnc2c1NC(=O)c1ccc([N+](=O)[O-])o1,47.0,72.6*,37.8,21.6,6.9,10.6,37.0
Cc1ccc(COC(=O)c2cc([N+](=O)[O-])ccc2N2CCOCC2)cc1,32.8,49.9,28.4,22.7,-24.1,8.2,·
COCc1cc(CN2CCCC2)c(O)c2ncccc12,26.8,-17.0,20.5,20.1,3.6,40.9,·
COc1cccc(/C=N/n2c(N)c(S(=O)(=O)c3cccs3)c3nc4ccccc4nc32)c1OC,25.4,53.8*,3.4,3.9,15.1,-14.2,10.9
COc1ccc(-c2cn[nH]c2-c2ccc(O)cc2O)cc1,-4.2,70.3*,18.9,11.3,8.3,15.0,93.9*
CCc1nc2ccc(C(=O)NCCCN3CCN(c4ccccc4F)CC3)cc2nc1CC,3.1,6.5,5.8,5.2,6.0,57.3,·
Cc1cc(C)nc(NC(=O)/C=C/c2ccccc2Cl)n1,-12.7,5.0,-137.0,-98.0,-4.3,-32.4,·
COc1cc(C(=O)Nc2ccc3c(c2)N(C(=O)CN2CCN(C)CC2)c2ccccc2CC3)cc(OC)c1OC,-11.7,-2.2,5.6,-0.6,-3.4,-1.3,·
Cc1cc(C)cc(N2C(=O)CC(Sc3nnnn3-c3ccccc3)C2=O)c1 (stereo not drawn),11.0,56.6*,-11.1,108.2*,-17.1,88.1*,-1.4
CC(=O)Oc1ccccc1C(=O)N(C1CCCCC1)C1CCCCC1,-2.3,3.0,18.9,23.6,4.4,37.8,·
O=C(CSc1nc2ccccc2c(=O)n1CCCN1CCOCC1)Nc1ccc(Br)cc1,-9.5,-14.2,-3.5,-7.4,0.3,3.4,·
CCC[C@H]1CN(c2ccc(OC)cc2)C(=O)[C@@H]1CC(=O)NC,·,-6.4,9.4,4.6,8.5,15.7,·
Oc1ccc(C[C@H]2CNC(=S)N2CC2CCCN2C[C@H](Cc2ccc(O)cc2)N2C[C@H](Cc3ccc(O)cc3)N(CC3CCCCCC3)C2=S)cc1 (stereo partly drawn),71.5*,62.0*,-42.8,54.3*,-14.1,72.4,32.4
C[C@@H]1CN([C@H](C)CO)C(=O)c2cc(NC(=O)Nc3ccc(C(F)(F)F)cc3)ccc2O[C@H]1CN(C)S(=O)(=O)c1cccs1,-0.3,57.1*,33.1,28.4,1.0,2.0,81.1*
CCc1cc2c(Sc3nc4ccccc4s3)ncnc2s1,16.1,66.7*,-4.9,14.9,-46.2,53.6,89.4*
CSc1ccccc1NC(=O)CN1CCN(S(=O)(=O)c2ccccc2[N+](=O)[O-])CC1,-3.9,-2.2,-6.5,5.5,-0.7,1.2,·
CCN(CC)S(=O)(=O)c1ccc(NC(=O)Nc2cccc(C(F)(F)F)c2)cc1,60.5*,61.1*,29.1,52.1*,-48.7,95.6*,81.4*
O=C1C=C(NC2=CC3OC(c4ccccc4)OCC3OC2=O)CCC1 (stereo not drawn),64.8*,71.4*,24.7,44.0,-10.9,20.0,47.0*
